Shiga toxin inh: A qHTS for Small Molecule Inhibitors of Shiga Toxin. 9.2% of 290,000 active. inhibition, % at 38.7 µM. AID 2315, 2010. Vero cells, Shiga toxin protein synthesis inhibition reporter; in the data active = inhibition mostly above about 28%, no sharp cut-off; inactive = mostly below about 43%
Pf growth 48h: Primary qHTS for delayed death inhibitors of the malarial parasite plastid, 48 hour incubation; P. falciparum luciferase growth in erythrocytes, 48 h; Potency, µM (top dose mostly 28.7 µM), hits mostly inhibitors; 5.9% of 310,000 active
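A one-generation exposure of luciferase-tagged malaria parasites in RPMI 1640/Albumax erythrocyte culture, 37 C and 5% CO2. Inhibition is inferred from decreased luminescence after adding detection reagent.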
LmPK inh: qHTS Assay for Inhibitors of Leishmania Mexicana Pyruvate Kinase (LmPK); Potency, µM (doses to about 57.5 µM), most hits filed as inhibitors; purified LmPK, Kinase-Glo ATP luminescence, 1 h; AID 1721, 2009; 0.37% of 290,000 active; Q27686
Target sequence (Q27686 whole entry, looked up): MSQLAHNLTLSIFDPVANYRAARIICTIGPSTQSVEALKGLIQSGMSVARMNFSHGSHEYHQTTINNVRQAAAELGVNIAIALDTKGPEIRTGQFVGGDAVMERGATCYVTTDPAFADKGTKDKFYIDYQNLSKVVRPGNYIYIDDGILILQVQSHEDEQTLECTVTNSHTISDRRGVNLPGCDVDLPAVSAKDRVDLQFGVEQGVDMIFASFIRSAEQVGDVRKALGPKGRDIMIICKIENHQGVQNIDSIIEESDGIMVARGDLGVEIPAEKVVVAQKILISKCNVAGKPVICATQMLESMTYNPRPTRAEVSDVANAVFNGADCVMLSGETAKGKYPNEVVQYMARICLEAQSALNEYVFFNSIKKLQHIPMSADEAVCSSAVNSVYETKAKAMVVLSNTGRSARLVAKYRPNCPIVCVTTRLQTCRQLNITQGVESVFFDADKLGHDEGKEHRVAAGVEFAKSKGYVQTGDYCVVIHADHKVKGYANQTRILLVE
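0.1 nM LmPK, 0.5 mM PEP, 0.1 mM ADP; 50 mM imidazole pH 7.2, 7 mM MgCl2, 50 mM KCl; 1 h RT. Kinase-Glo luminescence readout, normalized to no-enzyme (full inhibition) and uninhibited wells.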
Pf growth 96h: Primary qHTS for delayed death inhibitors of the malarial parasite plastid, 96 hour incubation; P. falciparum luciferase reporter growth, 96 h; 6.9% of 320,000 active; Potency, µM (highest dose often 28.7 µM), actives largely listed as inhibitors
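Delayed-death screen, second-generation endpoint: infected erythrocytes, 2% hematocrit, 0.05% parasitemia final; 96 hours at 37 C, 5% CO2; luciferase detection reagent; luminescence decrease equals reduced growth.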
CHX counter: Cycloheximide Counterscreen for Small Molecule Inhibitors of Shiga Toxin | cell reporter, cycloheximide protein synthesis inhibition counterscreen | 12% of 300,000 active | max response, %; in the data active = max response mostly above about 13%, no sharp cut-off; inactive = mostly below about 14%; note: read at 38.3 µM for the half of the compounds with a filed dose
A number is an active result; - = inactive; ? = inconclusive; . = no result shown. Shown are actives, neighbours in structure and some others; about 22% of the full set was active somewhere. Unless noted, calls come from the whole dose curve; as a rule, active = well fitted inhibition curve with a large enough effect; inconclusive = small, poorly fitted or top-dose-only effect, or another doubt; inactive = no such curve, though single readings can be large or run the other way.

SMILES	Shiga toxin inh	Pf growth 48h	LmPK inh	Pf growth 96h	CHX counter
Cc1ccccc1OCCNC(=O)CNC(=O)c1ccccc1O	-	-	-	.	-
COc1ccc(-n2c(-c3ccc(Br)cc3)c[n+]3c2CCCCC3)cc1	-	1µM	-	0.59µM	-
O=C(COC(=O)CNS(=O)(=O)c1ccc(F)c(F)c1F)NC1CC1	.	-	.	-	.
CC(C)Sc1nnc(NC(=O)c2ccc3c(c2)OCO3)s1	56.0	-	-	-	24.5
Cc1ccc(NC(=O)COC(=O)Cc2c[nH]c3ccccc23)cc1C	.	-	.	-	.
Cc1ccc(-c2ccc(/C=N/N3C(=O)C4C5C=CC(C6CC56)C4C3=O)o2)c([N+](=O)[O-])c1 (stereo not drawn)	-	-	-	-	-
CCOC(=O)CSC1=Nc2ccccc2C2=NC(CC(=O)NCc3ccc(OC)cc3)C(=O)N12 (stereo not drawn)	-	6.6µM	-	.	-
c1coc(CNc2nc(-c3ccncc3)cs2)c1	72	-	-	-	36
Clc1ccc2nc(-c3ccc4c(c3)OCO4)cn2c1	76.3	-	?	-	34.8
C/C(=N\NC(=S)NCc1ccccc1)c1ccc(Br)cc1	-	?	-	?	-
O=C1C=C(NCc2ccccc2)c2ccccc2C1=O	81	?	-	-	56
CCC1CN(C(=O)N2CCC(C(=O)NCCc3ccccc3OC)CC2)c2ccccc2O1 (stereo not drawn)	-	?	-	?	-
Cc1cccc2nc(COc3ccc(-c4ccccc4)cc3)cn12	84.6	-	25.1µM	-	43.2
CC1Cc2cc(S(=O)(=O)N3CCC(C(=O)NCc4ccco4)CC3)ccc2N1C(=O)C1CCC1 (stereo not drawn)	-	9.3µM	-	?	-
CCOC(=O)c1ccc(NC(=O)c2cc3c(s2)CCC3)cc1	54	?	-	-	39
O=C(CN(C(=O)CCC(=O)Nc1nccs1)c1cccc(F)c1)NCCc1ccccc1	-	-	-	-	-
COc1ccc(N=C2S/C(=C\c3ccc(OC(C)C(=O)O)c(OC)c3)C(=O)N2CCc2c[nH]c3ccccc23)cc1 (stereo not drawn)	-	?	-	1.7µM	-
CC(=O)c1c(C)[nH]c(C(=O)CN2C(=O)NC(CCc3ccccc3)C2=O)c1C (stereo not drawn)	-	?	-	?	-
O=CN1CCN(C(=S)NC(=O)c2ccc(Cl)cc2)CC1	-	-	-	-	-
Cc1cccc([C@H]2[C@@H]3C=CCC[C@@H]3C(=O)N2Cc2ccccc2)c1	-	.	.	.	-
CCOC(=O)c1ccc(N2C(=O)[C@@H](c3ccccc3)[C@H]2c2ccccc2)cc1	.	10.4µM	.	?	.
CCC(C)C(=O)Nc1nc(C)c(-c2csc(Nc3ccc(Cl)cc3)n2)s1 (stereo not drawn)	-	13µM	-	9.3µM	-
Cc1ccnc(NC(=O)c2cccs2)c1	-	-	?	-	38
COc1ccc(-n2nc([N+](=O)[O-])c(=NCCc3cccc(C)c3)n2O)cc1	-	-	-	-	-
CC(C)NC(=S)N=Nc1c(O)[nH]c2ccc(C(C)C)cc12	-	8.28µM	-	?	-
SMILES	Shiga toxin inh	Pf growth 48h	LmPK inh	Pf growth 96h	CHX counter
CCN(CC)C(=O)CSc1nnc(CSc2ncccn2)n1C	-	-	-	-	-
Cc1ccc(C2=C(CC(=O)O)C(=O)CC2)cc1	-	-	-	4.7µM	-
O=C(O)c1ccccc1-c1ccccc1C(=O)Nc1ccc(-c2nc3cc(Cl)ccc3o2)cc1	62	?	-	?	26
CCOC(=O)N1CCN(CC(=O)Nc2nc3ccc(OC)cc3s2)CC1	44.7	-	-	?	24.8
Cc1ccc(C(=O)OCCc2sc[n+](Cc3ccccc3)c2C)cc1	-	1.5µM	-	1µM	-
S=C(Nc1ccccc1Oc1ccccc1)Nc1cccc(Cl)c1Cl	-	-	-	?	-
CCCCCc1c(C)nc(N2CCc3ccccc3C2)[nH]c1=O	-	-	-	-	-
CC[C@H](C)[C@@H](NC(=O)O[C@@H]1C(=O)c2cc(Br)ccc2O[C@H]1c1cccc(OC)c1)C(=O)OC	-	-	-	-	-
Cc1ccc(NC(=O)NCCCN2CCCC2=O)cc1Cl	74	-	-	-	31
Cc1ccc(-n2nnc(-c3ccnc4ccccc34)n2)cc1	59	-	-	-	29
COc1ccc(N(C)S(=O)(=O)c2cccc(C(=O)NC3CCCCCC3)c2)cc1	-	?	-	?	-
CCc1nc2oc3ccccc3c(=O)c2c(=O)n1-c1ccccc1	65	-	-	.	44
